JMJD2A Tudor inh: blocks the human JMJD2A Tudor domain; Potency, µM (doses to about 114 µM), for the others: at the top dose activity change, negative = inhibition, actives largely listed as inhibitors; O75164; 390,000 tested, 4.4% active; AlphaScreen JMJD2A-Tudor / H3K4me3 peptide binding; also: % is scaled to controls: 0 for no effect and ±100 for the full control effect; nearly all actives have a fitted effect of over 50% in size
BAZ2B block: BAZ2B (human) inhibition. 360,000 tested, 4.4% active. Q9UIF8. AlphaScreen BAZ2B-H3K14Ac peptide displacement. Potency, µM (titrated, usually from 114 µM), without a hit: top-dose activity change, negative = inhibition, hits mostly inhibitors. AID 504333; also: % is scaled to controls: 0 for no effect and ±100 for the full control effect; nearly all actives have a fitted effect of over 60% in size
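BAZ2B 50 nM plus b-H3(5-23)K14Ac 50 nM, PBS pH 7.4/0.01% Tween-20, 30 min RT; compound added (max 110 uM), 30 min RT; streptavidin donor/Ni-chelate acceptor beads 10 ug/mL final, 20 min dark; AlphaScreen read.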
G9a inh: inhibitors of human histone lysine methyltransferase G9a. Q96KQ7. G9a H3K9 monomethylation, AlphaScreen, 2 h. Potency, µM (doses to about 102 µM), inactives show at the top dose activity, negative = inhibition, most hits filed as inhibitors. 350,000 tested, 8.8% active. AID 504332; also: % is scaled to controls: 0 for no effect and ±100 for the full control effect; nearly all actives have a fitted effect of over 75% in size
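Step 1: enzyme (final 20 nM) with compound, 15 min RT. Step 2: substrate peptide 500 nM and SAM 20 uM, 2 h RT. Step 3: anti-H3K9me1 antibody and AlphaScreen beads, 10 min, then plate read.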
HP1b binding inh: blocks HP1-beta chromodomain binding to methylated histone tails; P83916; 390,000 tested, 0.56% active; AlphaScreen HP1-beta / biotin-H3K9me3 peptide binding; Potency, µM (doses to about 114 µM), for the others: at the highest dose activity change, negative = inhibition, most hits filed as inhibitors; AID 540317; also: nearly all actives have a fitted effect of over 70% in size
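Compound inhibition of the preformed complex between 50 nM HP1-beta and 50 nM biotinylated H3K9me3 peptide was read by AlphaScreen. Buffer was PBS pH 7.4 with 0.01% Tween-20. Incubations ran 30 min at room temperature, with 10 ug/mL donor/acceptor beads.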
GLS inhibitor: inhibitors of human glutaminase (GLS) | GLS enzymatic activity, qHTS titration | 410,000 tested, 0.21% active | AID 624170 | Potency, µM (top dose mostly 45.5 µM), without a hit: top-dose activity change, negative = inhibition, hits mostly inhibitors; also: % is scaled to controls: 0 for no effect and ±100 for the full control effect
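Two-point fluorescence kinetic (t0, 30 min RT) for hKGA; glutamate detected via glutamate oxidase–HRP–Amplex Red. Substrate: 1 mM L-glutamine solution; buffer 45 mM KH2PO4, pH 8.2.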
Starred values were filed as active, the others as inactive; ? = inconclusive; . = not tested or not shown; ! = a repeat was not active; [ ] = another dose, or the depositor's remark. Shown are actives, neighbours in structure and some others; about 10% of the full set was active somewhere. Calls follow the shape of the dose curve; as a rule, active = well fitted curve in the direction sought with a large enough effect; inconclusive = small, poorly fitted or top-dose-only effect, or another doubt; inactive = no such curve, though single readings can be large; an effect the other way counts as inactive or inconclusive. Potency is read from the fitted curve at half-maximal effect.

SMILES	JMJD2A Tudor inh	BAZ2B block	G9a inh	HP1b binding inh	GLS inhibitor
O=C(CCC(=O)N(CC(=O)NC1CCCC1)C1CCCCC1)Nc1ccccn1	-6%	-17%	?	27%	-4%
COCC(C)n1c(C)cc(C(=O)CSc2nnc(N)s2)c1C (centres undefined)	-25%	-35%	6.3µM*	16%	14%
CC(C)c1ccc(NC(=O)CCC(=O)NCc2ccco2)cc1	-17%	0%	26%	11%	5%
Cc1ccc(C2C(C#N)=C(N)SC(N)=C2C#N)o1	.	.	1.6µM*	.	.
CCONC(=O)Nc1ccccc1[N+](=O)[O-]	-6%	12%	71µM*	24%	14%
Cc1occc1C(=O)N/N=C/c1ccc(Br)s1	-16%	-16%	7%	38%	-10%
Cc1ccc2c(c1)c1c(n2CC(O)CN2CCCCC2C)CCCC1 (centres undefined)	-10%[11.4 µM]	?	45µM*	-21%	27%
CC[N+](C)(CC)CCC(c1ccccc1)C1CCCCC1 (centres undefined)	?	50µM*	?	?	-1%
c1ccc(Nc2nc3ccccc3n3nnnc23)cc1	-17%	4%	.	31%	2%
CNC(C)C#Cc1ccc2c(=O)c3c(OC)cccc3oc2c1 (centres undefined)	.	-6%	.	.	.
COc1ccc(OC)c(S(=O)(=O)N(C(C)=O)c2ccc3oc(=O)sc3c2)c1	1%	-20%	35µM*	62%	-9%
COc1ccc(S(=O)(=O)c2ccccc2)cc1NS(=O)(=O)c1cccc(C(=O)O)c1	?	?	15%[2.33 µM]	3%	-12%
FC(F)(F)c1cccc(Cn2c3[n+](c4ccc(C(F)(F)F)cc42)CCCCC3)c1	-16%	-22%	22µM*	18%	9%
CN(C(=O)Nc1ccccc1)C1CCS(=O)(=O)C1 (centres undefined)	11%	1%	16%[59 µM]	25%	-1%
CN(C)C(CNc1ccc(C(F)(F)F)cc1[N+](=O)[O-])c1ccccc1 (centres undefined)	35µM*	8.9µM*	32µM*	45µM*	-14%
Cc1ccc(OCC(=O)NNC(=O)Cn2c(=O)cnc3ccccc32)cc1	-1%	?	-4%[0.501 µM]	35%	5%
C/C(=N\Nc1nc2ccccc2[nH]1)c1ccc2c(c1)OCO2	40µM*	?	?	?	24%
CCc1nc2ccc(C(=O)NCCCn3ccnc3)cn2c1N(C)C(=O)COc1ccccc1	.	.	.	.	-14%
CCc1ccc2nc(N(Cc3cccnc3)C(=O)c3ccc(C#N)cc3)sc2c1	-24%	?	-7%[59 µM]	5%	5%
O=C(NCc1ccccc1Cl)c1ccc(S(=O)(=O)N2CCCC2)cc1	-5%	-3%	10%[2.33 µM]	37%	-1%
Nc1nnnn1CC(=O)N/N=C/c1cccs1	-22%	-10%	-6%	37%	1%
COc1ccc(N2C3=C(CC4=C2CCCC4=O)C(=O)CCC3)cc1	56µM*	-28%	?	-52%	-16%
COc1ccc(-n2c(-c3ccc(Cl)cc3Cl)n[nH]c2=S)c(OC)c1	13µM*	-31%	.	4%	11µM*
CCc1ccc2[nH]c(=O)c(CN(Cc3ccccc3)Cc3nnnn3Cc3ccccc3)cc2c1	-33%[57.1 µM]	.	.	16%[57 µM]	.
O=C(Nc1ccc2c(c1)C(=O)c1ccccc1-2)c1ccccc1	-10%	.	.	16%	-7%
SMILES	JMJD2A Tudor inh	BAZ2B block	G9a inh	HP1b binding inh	GLS inhibitor
COc1ccc(N2CCN(CC(O)COc3ccccc3C(C)(C)C)CC2)cc1 (centres undefined)	22µM*	32µM*	11µM*	20µM*	33%
Fc1ccc(-[n+]2nc(Nc3ccccc3)sc2-c2c(Cl)cccc2Cl)cc1	35µM*	40µM*	.	?	3%
Cc1ccc(S(=O)(=O)Nc2csc(C)c2C(=O)O)cc1	-15%	45µM*	40µM*	19%	9%
CCc1c(-c2n[nH]c(=S)n2Cc2ccccc2)csc1C	?	-35%	2µM*	4%	0%
CN(C)c1ccc(NC(=O)Nc2nnc([C@H]3C[C@H](O)[C@@H](CO)O3)s2)cc1	.	.	.	.	91%
O=C1c2cccc3c(O)ccc(c23)C(=O)N1c1ccc(Cl)cc1	9%	11%	45µM*	38%	17%
CC1CCc2ccccc2N1CC(=O)Nc1cccc(S(=O)(=O)N2CCCC2)c1 (centres undefined)	?	-35%	20µM*	28%	31%
O=C(NNc1c(Cl)cccc1Cl)c1c(F)cccc1Cl	-8%	13%	-1%	54%	-1%
Clc1cccc(CN2CCN(c3ncccn3)CC2)c1Cl	20µM*	?	.	?	-4%
CCOc1ccc(C2C(C(=O)Nc3ccccc3)=C(C)N=c3s/c(=C/c4cccc(OCC(=O)O)c4)c(=O)n32)cc1 (centres undefined)	?	?	50µM*	9%	-3%
O=C1C2C3C=CC(C3)C2C(=O)N1c1ccc2c(c1)OCO2 (centres undefined)	-10%	12%	-47%	35%	3%
COc1cccc(N(C(=O)c2snc(C(N)=O)c2N)C(C(=O)NCC2CCCO2)c2ccc3ncccc3c2)c1 (centres undefined)	-2%	-15%	2%	15%	0%
O=C1/C(=C/c2cccs2)SC(=S)N1c1ccccc1	1%	-4%	21%[59 µM]	24%	0%
C[C@@H]1c2cccc(O)c2C(O)=C2C(=O)[C@@]3(O)C(O)=C(C(N)=O)C(=O)[C@@H](N(C)C)[C@@H]3[C@@H](O)[C@@H]21	.	.	-44%[12.7 µM]	.	-8%
O=C1C(=O)N(CCN2CCOCC2)C(c2ccc(Cl)cc2)/C1=C(/O)c1ccc(S(=O)(=O)N2CCOCC2)cc1 (centres undefined)	-4%	24%	56µM*	54%	0%
Cc1ccc(-c2nc3c(c(=O)[nH]c(=O)n3Cc3ccccc3)n2Cc2ccccc2)o1	-23%	13%	10µM*	-7%	3%
Cc1nc2cc(NC(=O)N3CC4(C)CC3CC(C)(C)C4)ccc2n1C (centres undefined)	-12%	12%	-3%	39%	16%
N#Cc1c(SCC(=O)Nc2cccc(C(F)(F)F)c2)sc2c(O)cc(=O)[nH]c12	-29%	?	45µM*	-7%	-22%
Cc1nc(SCc2nc3ccc(F)cc3[nH]2)c2oc3ccccc3c2n1	?	.	.	25%	-5%
Cc1c(Cl)cccc1N1C(=O)CC(NNC(=O)c2cccnc2)C1=O (centres undefined)	-20%	-3%	23%[59 µM]	33%	0%

Source: PubChem BioAssay (National Center for Advancing Translational Sciences (NCATS))
